Values joined by “and” are separate entries in the source; they are usually repeats but may differ in a detail not shown here. Identical values can stand only once. Out of some 5,500 compounds screened, about 2,000 (36%) were called active. Roughly 18% stayed inconclusive and do not appear here. This is one part of the list. Unmarked numbers belong to inactive results. Cut-off read from the data, not from the text of the source: active = normalized growth mostly below about 0.91 (no sharp cut-off); inconclusive = no clear call, values can overlap the other calls; inactive = mostly above about 0.92.
Experiment: chemical genetic growth profiling, strain panel (AID 1159580);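 note: tested at 20 µM; growth read once vehicle control cultures reached saturation at 30 °C; 1 = growth at the plate median or of vehicle wells; lower values mean less growth of the strain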
Conditions: S. cerevisiae deletion strains, growth OD

SMILES: O=C1c2c(O)ccc(O)c2C(=O)c2c(NCCNCCO)ccc(NCCNCCO)c21
- normalized growth (locus YJR066W, strain TOR1, hits give low values): 0.85
- normalized growth (locus YJR075W, strain HOC1, hits give low values): 0.968
- normalized growth (locus YKL009W, strain mrt4, hits give low values): 0.925
- normalized growth (locus YKL068W, hits give low values): 1.06 [resistant] (active)
- normalized growth (locus YKL085W, strain MDH1 (second series), hits give low values): 1.05
- normalized growth (locus YKL085W, strain MDH1, hits give low values): 1.05
- normalized growth (locus YKL160W, strain elf1, hits give low values): 0.858 (active)
- normalized growth (locus YKL190W, strain CNB1, hits give low values): 0.998
- normalized growth (locus YKR001C, strain vps1, hits give low values): 0.74 (active)
- normalized growth (locus YKR026C, strain gcn3, hits give low values): 1.04
- normalized growth (locus YKR091W, strain srl3, hits give low values): 1.01
- normalized growth (locus YLL001W, strain dnm1, hits give low values): 0.727 (active)
- normalized growth (locus YLL026W, hits give low values): 0.914 (active)
- normalized growth (locus YLL041C, strain sdh2, hits give low values): 1.01
- normalized growth (locus YLR027C, strain aat2, hits give low values): 0.855 (active)
- normalized growth (locus YLR039C, strain RIC1, hits give low values): 0.707
- normalized growth (locus YLR058C, strain SHM2, hits give low values): 1.02
- normalized growth (locus YLR102C, strain apc9, hits give low values): 1.06
- normalized growth (locus YLR113W, strain HOG1, hits give low values): 0.828 (active)
- normalized growth (locus YLR221C, strain rsa3, hits give low values): 0.865 (active)
- normalized growth (locus YLR258W, strain gsy2, hits give low values): 0.94
- normalized growth (locus YLR262C, strain YPT6 (second series), hits give low values): 0.443 (active)
- normalized growth (locus YLR262C, strain YPT6, hits give low values): 0.711
- normalized growth (locus YLR268W, strain sec22, hits give low values): 0.857 (active)
- normalized growth (locus YLR320W, strain mms22, hits give low values): 0.248 (active)
- normalized growth (locus YLR330W, strain CHS5, hits give low values): 1.03
- normalized growth (locus YLR342W, strain FKS1 (second series), hits give low values): 0.871
- normalized growth (locus YLR342W, strain FKS1, hits give low values): 0.83 (active)
- normalized growth (locus YLR357W, strain rsc2, hits give low values): 0.976
- normalized growth (locus YLR370C, strain arc18, hits give low values): 0.28 (active)
- normalized growth (locus YLR371W, strain rom2, hits give low values): 1.01
- normalized growth (locus YLR384C, strain iki3, hits give low values): 0.745 (active)
- normalized growth (locus YLR418C, strain cdc73, hits give low values): 1.02
- normalized growth (locus YML016C, strain PPZ1, hits give low values): 1.03
- normalized growth (locus YML032C, strain rad52, hits give low values): 0.19 (active)
- normalized growth (locus YML120C, strain ndi1, hits give low values): 0.878 (active)
- normalized growth (locus YML124C, strain tub3, hits give low values): 1.05
- normalized growth (locus YMR058W, strain fet3, hits give low values): 0.396 (active)
- normalized growth (locus YMR078C, strain ctf18, hits give low values): 0.429 (active)
- normalized growth (locus YMR125W, strain sto1, hits give low values): 0.982
- normalized growth (locus YMR129W, hits give low values): 0.941
- normalized growth (locus YMR205C, strain PFK2, hits give low values): 0.975
- normalized growth (locus YMR223W, strain ubp8, hits give low values): 0.91
- normalized growth (locus YMR231W, strain pep5, hits give low values): 0.174 (active)
- normalized growth (locus YMR263W, strain SAP30, hits give low values): 0.954 and 1.02
- normalized growth (locus YMR307W, strain GAS1, hits give low values): 0.562 (active) and 0.648 (active)
- normalized growth (locus YNL067W, strain RPL9B, hits give low values): 0.976
- normalized growth (locus YNL071W, strain lat1, hits give low values): 1.12 [resistant] (active)
- normalized growth (locus YNL128W, strain TEP1, hits give low values): 1.07
- normalized growth (locus YNL175C, strain NOP13, hits give low values): 1.07
- normalized growth (locus YNL183C, strain NPR1, hits give low values): 0.815 (active)
- normalized growth (locus YNL197C, strain WHI3, hits give low values): 1.06
- normalized growth (locus YNL209W, strain ssb2, hits give low values): 0.825 (active)
- normalized growth (locus YNL224C, strain SQS1, hits give low values): 1.08 [resistant] (active)
- normalized growth (locus YNL233W, strain BNI4, hits give low values): 0.966
- normalized growth (locus YNL248C, strain rpa49, hits give low values): 0.678 (active)
- normalized growth (locus YNL250W, strain rad50, hits give low values): 0.181 (active)
- normalized growth (locus YNL271C, strain bni1, hits give low values): 0.944
- normalized growth (locus YNL298W, strain CLA4, hits give low values): 0.989
- normalized growth (locus YNL307C, strain MCK1, hits give low values): 1.08
- normalized growth (locus YNL322C, strain KRE1 (second series), hits give low values): 0.933
- normalized growth (locus YNL322C, strain KRE1, hits give low values): 1.01
- normalized growth (locus YNR049C, strain mso1, hits give low values): 0.912 (active)
- normalized growth (locus YNR052C, strain pop2, hits give low values): 0.69 (active)
- normalized growth (locus YOL006C, strain TOP1, hits give low values): 0.424 (active)
- normalized growth (locus YOL012C, strain htz1): 0.838
- normalized growth (locus YOL147C, strain pex11, hits give low values): 1.07
- normalized growth (locus YOR001W, strain rrp6, hits give low values): 0.681 (active)
- normalized growth (locus YOR061W, strain CKA2, hits give low values): 1.01
- normalized growth (locus YOR069W, strain VPS5, hits give low values): 1.02
- normalized growth (locus YOR070C, strain gyp1, hits give low values): 0.734 (active)
- normalized growth (locus YOR080W, strain dia2, hits give low values): 0.447 (active)
- normalized growth (locus YOR083W, strain WHI5 (second series), hits give low values): 1
- normalized growth (locus YOR083W, strain WHI5, hits give low values): 0.726 (active)
- normalized growth (locus YOR106W, strain vam3, hits give low values): 0.363 (active)
- normalized growth (locus YOR136W, strain idh2, hits give low values): 1.01
- normalized growth (locus YOR144C, strain elg1, hits give low values): 0.984
- normalized growth (locus YOR184W, strain ser1, hits give low values): 0.802 (active)
- normalized growth (locus YOR231W, strain MKK1, hits give low values): 0.927
- normalized growth (locus YOR265W, strain rbl2, hits give low values): 0.932
- normalized growth (locus YOR270C, strain vph1, hits give low values): 0.327 (active)
- normalized growth (locus YOR290C, strain snf2, hits give low values): 0.653 (active)
- normalized growth (locus YOR316C, strain cot1, hits give low values): 1.06
- normalized growth (locus YPL051W, strain arl3, hits give low values): 0.869 (active)
- normalized growth (locus YPL055C, strain LGE1, hits give low values): 0.868 (active)
- normalized growth (locus YPL078C, strain atp4, hits give low values): 0.974
- normalized growth (locus YPL106C, strain sse1, hits give low values): 1.07
- normalized growth (locus YPL240C, strain hsp82, hits give low values): 1.03
- normalized growth (locus YPL241C, strain CIN2, hits give low values): 1.04
- normalized growth (locus YPL256C, strain CLN2, hits give low values): 0.959
- normalized growth (locus YPR119W, strain clb2, hits give low values): 1.05
- normalized growth (locus YPR141C, strain kar3, hits give low values): 1.05
- normalized growth (locus YPR163C, strain tif3, hits give low values): 1.03
- normalized growth (locus YPR167C, strain met16, hits give low values): 0.993
- normalized growth (strain wtn01, hits give low values): 0.963

Source: PubChem BioAssay AID1159580 (chemical genetic matrix, 2015)
